Experimental data as given in ChEMBL document CHEMBL2218924, “A broad activity screen in support of a chemogenomic map for kinase signalling research and drug discovery” (Biochem J, 2013).

Columns and labels:
[1] = target: T1, CDK9/cyclin T1 (Homo sapiens) (UniProt O60563+P50750); conditions: at 1 µM
[2] = target: T1, CDK9/cyclin T1 (Homo sapiens); conditions: at 10 µM
[3] = target: T2, Serine/threonine-protein kinase Chk1 (Homo sapiens) (UniProt O14757); conditions: at 1 µM
T2 sequence (whole entry): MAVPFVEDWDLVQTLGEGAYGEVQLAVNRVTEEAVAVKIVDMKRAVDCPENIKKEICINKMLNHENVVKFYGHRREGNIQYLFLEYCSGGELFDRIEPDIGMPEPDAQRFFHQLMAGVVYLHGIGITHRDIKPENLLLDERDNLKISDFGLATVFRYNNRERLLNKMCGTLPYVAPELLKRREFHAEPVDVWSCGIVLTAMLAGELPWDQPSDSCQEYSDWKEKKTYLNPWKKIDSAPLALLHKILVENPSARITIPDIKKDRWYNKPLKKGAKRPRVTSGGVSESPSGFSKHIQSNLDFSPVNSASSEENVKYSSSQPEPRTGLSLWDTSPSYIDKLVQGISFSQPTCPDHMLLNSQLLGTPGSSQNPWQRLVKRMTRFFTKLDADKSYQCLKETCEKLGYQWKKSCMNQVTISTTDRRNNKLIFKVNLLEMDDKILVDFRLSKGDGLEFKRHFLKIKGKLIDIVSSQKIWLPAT

[4] = target: T2, Serine/threonine-protein kinase Chk1 (Homo sapiens); conditions: at 10 µM
[5] = target: Serine/threonine-protein kinase Chk2 (Homo sapiens) (UniProt O96017); conditions: at 1 µM
[6] = target: Serine/threonine-protein kinase Chk2 (Homo sapiens) (UniProt O96017); conditions: at 10 µM
[7] = target: Casein kinase I isoform gamma-1 (Homo sapiens) (UniProt Q9HCP0); conditions: at 1 µM
[8] = target: Casein kinase I isoform gamma-1 (Homo sapiens) (UniProt Q9HCP0); conditions: at 10 µM
[9] = target: Casein kinase I isoform delta (Homo sapiens) (UniProt P48730); conditions: at 1 µM
[10] = target: Casein kinase I isoform delta (Homo sapiens) (UniProt P48730); conditions: at 10 µM

Chain of Casein kinase I isoform delta (Homo sapiens) (P48730 whole entry, looked up, canonical isoform): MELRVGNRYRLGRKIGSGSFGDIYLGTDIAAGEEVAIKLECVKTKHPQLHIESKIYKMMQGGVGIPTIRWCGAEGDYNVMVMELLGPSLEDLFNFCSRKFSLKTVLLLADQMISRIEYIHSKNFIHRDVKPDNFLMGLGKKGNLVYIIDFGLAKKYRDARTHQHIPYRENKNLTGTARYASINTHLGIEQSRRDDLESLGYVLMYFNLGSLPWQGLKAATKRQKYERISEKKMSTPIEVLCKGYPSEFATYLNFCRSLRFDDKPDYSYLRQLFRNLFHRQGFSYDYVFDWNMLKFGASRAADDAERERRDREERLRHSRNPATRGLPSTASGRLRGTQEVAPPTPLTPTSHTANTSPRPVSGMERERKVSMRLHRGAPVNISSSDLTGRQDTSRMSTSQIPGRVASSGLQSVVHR
Chain of Serine/threonine-protein kinase Chk2 (Homo sapiens) (O96017 whole entry, canonical isoform): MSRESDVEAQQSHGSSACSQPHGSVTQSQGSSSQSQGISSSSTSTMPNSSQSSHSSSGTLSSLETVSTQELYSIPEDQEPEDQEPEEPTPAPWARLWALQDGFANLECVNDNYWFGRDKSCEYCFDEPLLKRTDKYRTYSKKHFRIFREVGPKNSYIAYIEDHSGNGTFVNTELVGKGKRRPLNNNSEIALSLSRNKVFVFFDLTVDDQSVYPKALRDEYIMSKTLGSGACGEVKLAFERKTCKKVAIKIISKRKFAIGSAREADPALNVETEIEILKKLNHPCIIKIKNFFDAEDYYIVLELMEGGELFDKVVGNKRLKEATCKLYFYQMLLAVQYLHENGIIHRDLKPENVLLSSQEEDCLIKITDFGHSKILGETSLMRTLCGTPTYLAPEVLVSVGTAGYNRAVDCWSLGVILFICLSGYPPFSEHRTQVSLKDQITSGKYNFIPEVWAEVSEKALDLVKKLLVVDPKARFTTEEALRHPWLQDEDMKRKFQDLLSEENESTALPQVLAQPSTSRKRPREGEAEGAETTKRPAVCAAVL
Chain of Casein kinase I isoform gamma-1 (Homo sapiens) (Q9HCP0 whole entry, looked up, canonical isoform): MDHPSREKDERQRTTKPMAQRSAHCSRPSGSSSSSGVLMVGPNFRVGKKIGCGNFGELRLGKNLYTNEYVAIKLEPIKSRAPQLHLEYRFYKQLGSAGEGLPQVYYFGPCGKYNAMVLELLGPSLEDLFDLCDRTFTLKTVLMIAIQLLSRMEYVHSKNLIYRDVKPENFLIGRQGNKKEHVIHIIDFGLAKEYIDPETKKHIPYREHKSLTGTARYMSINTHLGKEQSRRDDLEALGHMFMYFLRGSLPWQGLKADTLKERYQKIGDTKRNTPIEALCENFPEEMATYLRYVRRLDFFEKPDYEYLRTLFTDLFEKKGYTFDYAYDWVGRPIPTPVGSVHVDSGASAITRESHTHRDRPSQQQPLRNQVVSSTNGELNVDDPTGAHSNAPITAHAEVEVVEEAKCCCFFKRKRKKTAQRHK

Compound | residual activity [1] [%] | residual activity [2] [%] | residual activity [3] [%] | residual activity [4] [%] | residual activity [5] [%] | residual activity [6] [%] | residual activity [7] [%] | residual activity [8] [%] | residual activity [9] [%] | residual activity [10] [%]
O=C1NC(=O)/C(=C/c2ccc3c(c2)OC(F)(F)O3)S1 | 94 | 77 | 94 | 88 | 93 | 85 | 95 | 94 | 80 | 65
Nc1cccc(-c2cc3c(Oc4cccc(O)c4)ncnc3[nH]2)c1 | 31 | 5 | 45 | 11 | 54 | 12 | 86 | 49 | 86 | 44
Cn1cnc2cc3c(Nc4cccc(Br)c4)ncnc3cc21 | 108 | 93 | 95 | 92 | 89 | 56 | 84 | 81 | 87 | 64
CO[C@H]1[C@@H](OC)C[C@H](C)[C@@H](OC)C2=CC(=O)C=C(NC(=O)/C(C)=C/C=C/[C@H](OC)[C@@H](OC(N)=O)/C(C)=C/[C@@H]1C)C2=O | 100 | 83 | 96 | 87 | 91 | 89 | 91 | 94 | 90 | 81
N#C/C(=C(\N)Sc1ccc(N)cc1)c1ccccc1C(F)(F)F | 81 | 96 | 90 | 86 | 94 | 81 | 103 | 87 | 87 | 82
c1ccc(-c2n[nH]cc2-c2ccnc3ccccc23)nc1 | 103 | 67 | 89 | 91 | 90 | 88 | 89 | 47 | 25 | 2
Cc1ccc(NC2=CC(=O)c3sc(C)nc3C2=O)cc1 | 104 | 106 | 96 | 87 | 96 | 82 | 97 | 88 | 96 | 88
O=C(O)c1ccc2c3c1cccc3c(=O)n1c3ccccc3nc21 | 75 | 30 | 99 | 94 | 86 | 38 | 99 | 65 | 87 | 58
CC(=O)c1ccc(N2CCOCC2)cc1O | 85 | 74 | 96 | 93 | 94 | 91 | 97 | 97 | 89 | 94
COc1ccc(CNc2nc(N(CCO)CCO)nc3c2ncn3C(C)C)cc1 | 29 | 0 | 93 | 87 | 77 | 33 | 67 | 29 | 40 | 6
COc1cc2ncnc(Nc3ccc(O)c(Br)c3)c2cc1OC | 91 | 41 | 80 | 70 | 46 | 11 | 90 | 41 | 81 | 38
C[C@@H](N)[C@H]1CC[C@H](C(=O)Nc2ccncc2)CC1 | 97 | 57 | 107 | 104 | 103 | 97 | 102 | 99 | 103 | 110
CC#CC(=O)Nc1cc2c(Nc3ccc(F)c(Cl)c3)ncnc2cn1 | 97 | 96 | 89 | 98 | 99 | 108 | 89 | 95 | 93 | 106
Cc1nc(-c2ccccc2)c(-c2ccncc2)o1 | 111 | 98 | 102 | 98 | 91 | 72 | 111 | 82 | 44 | 8
O=C1NC(=O)c2c1c1c3ccccc3[nH]c1c1[nH]c3cc(Br)ccc3c21 | 82 | 76 | 77 | 47 | 33 | 30 | 104 | 88 | 92 | 90
O=C1NC(=O)c2cc(Nc3ccc(F)cc3)c(Nc3ccc(F)cc3)cc21 | 100 | 88 | 85 | 103 | 84 | 77 | 86 | 68 | 84 | 45
Oc1n[nH]c2nnc(-c3c(-c4ccccc4)nn4ccccc34)cc12 | 90 | 99 | 93 | 81 | 19 | 11 | 94 | 83 | 84 | 54
O=C(Nc1cccc(Nc2cc(Nc3cccc(C(F)(F)F)c3)ncn2)c1)C1CC1 | 85 | 62 | 89 | 86 | 97 | 74 | 85 | 66 | 85 | 54

Compound | residual activity [1] [%] | residual activity [2] [%] | residual activity [3] [%] | residual activity [4] [%] | residual activity [5] [%] | residual activity [6] [%] | residual activity [7] [%] | residual activity [8] [%] | residual activity [9] [%] | residual activity [10] [%]
COc1cc2ncnc(Nc3ccc(NC(=O)c4ccccc4)cc3)c2cc1OC | 111 | 100 | 97 | 99 | 34 | 8 | 92 | 78 | 79 | 69
CO[C@@H]1[C@H](N(C)C(=O)c2ccccc2)C[C@H]2O[C@]1(C)n1c3ccccc3c3c4c(c5c6ccccc6n2c5c31)C(=O)NC4 | 70 | 58 | 59 | 65 | 79 | 54 | 66 | 49 | 80 | 69
c1ccc2c(-c3ccncc3)c[nH]c2c1 | 67 | 20 | 89 | 80 | 86 | 100 | 96 | 95 | 85 | 81
Oc1ccc(Nc2nc(-c3ccc(Cl)cc3)cs2)cc1 | 104 | 99 | 99 | 104 | 64 | 40 | 113 | 98 | 79 | 72
CC(C)n1cnc2c(NCc3ccccc3)nc(NCCCO)nc21 | 56 | 7 | 95 | 87 | 86 | 60 | 94 | 49 | 70 | 22
O=C1Nc2cc(Br)ccc2/C1=C1/Nc2ccccc2/C1=N\O | 32 | 42 | 45 | 19 | 18 | 3 | 64 | 73 | 51 | 17
CNc1cc2c(Nc3cccc(Br)c3)ncnc2cn1 | 86 | 86 | 88 | 77 | 97 | 56 | 101 | 69 | 111 | 90
CCN(CC)CCCCN1c2ccccc2Oc2ccc(Cl)cc21 | 108 | 108 | 99 | 103 | 94 | 103 | 102 | 103 | 95 | 96
Cc1ccc(S(=O)(=O)/C=C/C#N)cc1 | 102 | 87 | 99 | 89 | 85 | 78 | 80 | 83 | 96 | 89
O=C1Nc2ccc(Br)cc2/C1=C\c1cc2c([nH]1)CCCC2 | 104 | 97 | 78 | 81 | 44 | 42 |  |  |  | 
O=C1Nc2ccccc2/C1=C1/Nc2ccccc2/C1=N\OCCC(O)CO (configuration not stated) | 12 | 7 | 68 | 33 | 26 | 3 | 102 | 55 | 35 | 9
COc1ccc(S(=O)(=O)N(CCO)c2ccccc2CN(C)C/C=C/c2ccc(Cl)cc2)cc1 | 87 | 113 | 92 | 89 | 103 | 73 | 103 | 75 | 87 | 66
N#CCCc1ccc2c(c1)-c1[nH]c3ccc([N+](=O)[O-])cc3c1CC(=O)N2 | 1 | 0 | 39 | 16 | 4 | 0 |  |  |  | 
O=C1c2ccccc2-[n+]2ccc3c([nH]c4ccccc43)c21 | 86 | 92 | 94 | 87 | 77 | 75 | 98 | 81 | 79 | 77
CC(=O)O/N=C1\C(=C2\C(=O)Nc3cc(Br)ccc32)Nc2ccccc21 | 63 | 51 | 95 | 65 | 71 | 26 | 99 | 82 | 78 | 48
COc1ccc(C(=O)Nc2sc3c(c2C(N)=O)CCCC3)cc1OC | 96 | 97 | 81 | 104 | 77 | 98 | 84 | 103 | 89 | 96
Ic1cccc(CSc2nnc(-c3ccncc3)o2)c1 | 75 | 87 | 57 | 49 | 72 | 65 | 101 | 84 | 83 | 75
